# In PubChem BioAssay (NCATS):
# A number with no mark means an inactive call. Records with an inconclusive call do not appear. Entries that show only a call come without a potency. Active and inactive are the calls of the source. Calls follow the shape of the dose curve; as a rule, active = well fitted curve in the direction sought with a large enough effect; inconclusive = small, poorly fitted or top-dose-only effect, or another doubt; inactive = no such curve, though single readings can be large; an effect the other way counts as inactive or inconclusive.
# Columns and labels:
# [1] = P-glycoprotein substrates identified in KB-8-5-11 adenocarcinoma cell line, qHTS therapeutic library screen (AID 1346987); also: nearly all actives have a fitted effect of over 65% in size; also: potency is read from the fitted curve at half-maximal effect
# How it was run: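 KB-8-5-11: colchicine-selected sub-line of KB-3-1 over-expressing P-gp; assay medium lacked colchicine. 72 h drug exposure at 37 degree C, CellTiter-Glo.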
# [2] = system: Zika virus NS2B-NS3 protease (linked construct); assay: Primary screen NINDS Rhodamine qHTS for Zika virus inhibitors (AID 1347160); also: nearly all actives have a fitted effect of over 55% in size
# How it was run: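 Purified NS2B-NS3 protease with the NS2B hydrophilic domain joined by a flexible linker (25 nM) in 10 mM Tris-HCl pH 8.0, 0.01% Tween 20, preincubated 15 min at RT with compound; Rhodamine110 peptide substrate 1.5 µM; fluorescence change over 15 min; 4-parameter Hill fit.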
# [3] = target: Calcium and integrin-binding protein 1 (Homo sapiens) (UniProt Q99828); assay: Primary qHTS for Identification of Calcium Integrin Binding Protein 1 (CIB1) Competitor (AID 1508620);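 also: GST tagged CIB1 binding a fluorescein labelled alphaIIb integrin peptide tracer; top concentration of the series differs between compounds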
# Chain of Calcium and integrin-binding protein 1 (Homo sapiens) (Q99828 whole entry, looked up): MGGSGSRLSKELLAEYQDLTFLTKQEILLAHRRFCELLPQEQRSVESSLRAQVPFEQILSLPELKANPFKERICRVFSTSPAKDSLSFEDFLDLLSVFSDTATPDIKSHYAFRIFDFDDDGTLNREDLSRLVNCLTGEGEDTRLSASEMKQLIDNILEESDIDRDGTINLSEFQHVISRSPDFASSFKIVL
# How it was run: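 Fluorescence polarization competition: GST-tagged CIB1 (1 uM final) preincubated with compound 15 min at room temperature, then FITC-labelled alphaIIb peptide (100 nM final) added. After 15 min at room temperature, polarization read at Ex 480/Em 540.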
# [4] = target: Glutathione peroxidase 1 (Homo sapiens) (UniProt P07203); assay: Primary qHTS Assay for Inhibitors of Recombinant Selenoprotein Glutathione Peroxidase 1 (GPX1) (AID 1845191); also: nearly all actives have a fitted effect of over 65% in size
# Chain of Glutathione peroxidase 1 (Homo sapiens) (P07203 whole entry, looked up): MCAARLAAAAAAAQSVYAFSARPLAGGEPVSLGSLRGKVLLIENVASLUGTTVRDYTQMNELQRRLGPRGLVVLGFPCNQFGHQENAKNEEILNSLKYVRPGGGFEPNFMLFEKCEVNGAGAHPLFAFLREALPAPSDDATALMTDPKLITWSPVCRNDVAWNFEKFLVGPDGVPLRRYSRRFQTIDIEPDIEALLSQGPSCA
# How it was run: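 GR-coupled assay: compounds preincubated 30 min at room temperature with GPX1, then reaction started with CHP; final 10 nM GPX1, 1 mM GSH, 0.5 mM CHP, 0.5 mM NADPH, 100 nM GR, 0.01% BSA, pH 7.5 Tris buffer. NADPH fluorescence (340/450 nm) read at 0 and 15 min.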
# [5] = target: Phospholipid hydroperoxide glutathione peroxidase GPX4 (Homo sapiens) (UniProt P36969); assay: Primary qHTS Assay for Inhibitors of Recombinant Selenoprotein Glutathione Peroxidase 4 (GPX4) (AID 1845192); also: nearly all actives have a fitted effect of over 65% in size
# Chain of Phospholipid hydroperoxide glutathione peroxidase GPX4 (Homo sapiens) (P36969 whole entry, looked up): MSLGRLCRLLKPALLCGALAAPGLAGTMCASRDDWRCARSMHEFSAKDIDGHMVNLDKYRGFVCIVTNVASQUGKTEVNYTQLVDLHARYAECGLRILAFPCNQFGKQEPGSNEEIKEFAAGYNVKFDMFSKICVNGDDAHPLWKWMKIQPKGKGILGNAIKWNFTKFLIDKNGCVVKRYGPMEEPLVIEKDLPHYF
# How it was run: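 GR-coupled assay: recombinant GPX4 preincubated 30 min with compound at room temperature; final 200 nM GPX4, 1 mM GSH, 0.5 mM cumene hydroperoxide, 0.5 mM NADPH, 100 nM GR, 0.01% BSA, pH 7.5 Tris. NADPH fluorescence (340/450 nm) read at 0 and 15 min.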
# [6] = target: Luciferin 4-monooxygenase (Photinus pyralis) (UniProt P08659); assay: Primary firefly luciferase (FLuc) qHTS assay for identification of artifact compounds. (AID 1845220); settings: outcome: dose series up to 54.1 µM unless noted; also: nearly all actives have a fitted effect of over 60% in size
# How it was run: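 Titrated compounds were incubated 15 min at RT, protected from light, with luciferin and ATP at 10 uM; reaction started with 10 nM FLuc, luminescence imaged at 5 min, and concentration-response fitted by Hill equation.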
# [7] = system: Nanoluciferase (engineered Oplophorus gracilirostris luciferase); assay: Primary Nanoluciferase (NLuc) qHTS assay for identification of artifact compounds. (AID 1845222);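 also: NLuc secreted into diluted conditioned medium of S16 cells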
# How it was run: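 qHTS format, against NLuc in S16 cell-conditioned medium. Nano-Glo substrate 1:100 was added after 15 min at room temperature. Luminescence was taken after a further 5 min.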
# [8] = system: CRL-7250; assay: Cytotoxic Profiling of Annotated Libraries Using Quantitative High-Throughput Screening (AID 1296008); settings: Five cell lines viability, CellTiter-Glo ATP luminescence, 48-72 h; max response: hits give low values; also: nearly all actives have a fitted effect of over 60% in size; also: potency is read from the fitted curve at half-maximal effect
# How it was run: (§1)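 Cells exposed to compounds for 48 or 72 hr at 37 degrees Celsius. Viability read as ATP-coupled luminescence with CellTiter-Glo after 10 min at room temperature.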
# [9] = system: NIH3T3; assay: as above; settings: Five cell lines viability, CellTiter-Glo ATP luminescence, 48-72 h; max response: hits give low values
# How it was run: as §1
# [10] = system: C33A; assay: Primary qHTS to identify gynecologic anti-cancer compounds using libraries of approved drugs and bioactive compounds (AID 1345084); settings: Gynecologic cancer cell panel viability, ATPlite luminescence, 48 h; series mostly up to 57.5 µM; also: nearly all actives have a fitted effect of over 55% in size; also: potency is read from the fitted curve at half-maximal effect
# How it was run: (§2)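 ATP-based viability (ATPlite), 1,000 cells/well, 16 h pre-incubation, 48 h compound at 37 C, 5% CO2, 15 min RT before read.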
# [11] = system: CAOV3; assay: as above; settings: Gynecologic cancer cell panel viability, ATPlite luminescence, 48 h; series mostly up to 57.5 µM
# How it was run: as §2
# [12] = system: CASKI; assay: as above; settings: Gynecologic cancer cell panel viability, ATPlite luminescence, 48 h; series mostly up to 57.5 µM
# How it was run: as §2
# [13] = system: Es-2; assay: as above; settings: Gynecologic cancer cell panel viability, ATPlite luminescence, 48 h; series mostly up to 57.5 µM
# How it was run: as §2
# [14] = system: HeLa; assay: as above; settings: Gynecologic cancer cell panel viability, ATPlite luminescence, 48 h; series mostly up to 57.5 µM
# How it was run: as §2
# [15] = system: Hek293T; assay: as above; settings: Gynecologic cancer cell panel viability, ATPlite luminescence, 48 h, control line for the selectivity index; series mostly up to 57.5 µM
# How it was run: as §2
# [16] = system: JEG-3; assay: as above; settings: Gynecologic cancer cell panel viability, ATPlite luminescence, 48 h; series mostly up to 57.5 µM
# How it was run: as §2
# [17] = system: OV90; assay: as above; settings: Gynecologic cancer cell panel viability, ATPlite luminescence, 48 h; series mostly up to 57.5 µM
# How it was run: as §2
# [18] = system: PA-1; assay: as above; settings: Gynecologic cancer cell panel viability, ATPlite luminescence, 48 h; series mostly up to 57.5 µM
# How it was run: as §2
# [19] = system: Tov-21-G; assay: as above; settings: Gynecologic cancer cell panel viability, ATPlite luminescence, 48 h; series mostly up to 57.5 µM
# How it was run: as §2
# [20] = system: Tov112D; assay: as above; settings: Gynecologic cancer cell panel viability, ATPlite luminescence, 48 h; series mostly up to 57.5 µM
# How it was run: as §2
structure (smiles),measurement,setting,value
CCCN(CCC)[C@@H]1CCc2ccc3[nH]c(C#N)cc3c2C1,Potency,[1],inactive
same,Potency,[2],inactive
same,Potency,[3],inactive
same,Potency,[4],inactive
same,Potency,[5],inactive
same,outcome,[6],inactive
same,Potency,[7],inactive
same,outcome,[8],inactive
same,outcome,[9],inactive
same,Potency,[10],inactive
same,Potency,[11],inactive
same,Potency,[12],inactive
same,Potency,[13],inactive
same,Potency,[14],inactive
same,Potency,[15],inactive
same,Potency,[16],inactive
same,Potency,[17],inactive
same,Potency,[18],inactive
same,Potency,[19],inactive
same,Potency,[20],inactive
Cc1c(N[C@@H](c2nnc(-c3ccc(C#N)cc3)o2)[C@H](C)O)ccc(C#N)c1Cl,Potency,[1],inactive
same,Potency,[2],inactive
same,Potency,[4],inactive
same,Potency,[5],inactive
same,outcome,[6],inactive
same,Potency,[7],inactive
same,outcome,[8],inactive
same,max response,[9],4.88%
same,Potency,[10],inactive
same,Potency,[11],inactive
same,Potency,[12],inactive
same,Potency,[13],inactive
same,Potency,[14],inactive
same,Potency,[15],inactive
same,Potency,[16],inactive
same,Potency,[17],inactive
same,Potency,[18],inactive
same,Potency,[19],inactive
same,Potency,[20],inactive
CC12CCC3C(C1)c1c(cc(O)c(C(=O)c4ccccc4)c1OC3(C)C)O2 (configuration not stated),Potency,[1],inactive
same,Potency,[2],inactive
same,Potency,[3],inactive
same,Potency,[5],inactive
same,outcome,[6],inactive
same,Potency,[7],inactive
same,outcome,[8],inactive
same,max response,[9],3.12%
same,Potency,[10],inactive
same,Potency,[11],inactive
same,Potency,[12],inactive
same,Potency,[13],inactive
same,Potency,[14],inactive
same,Potency,[15],inactive
same,Potency,[16],inactive
same,Potency,[17],inactive
same,Potency,[18],inactive
same,Potency,[19],inactive
same,Potency,[20],inactive
COc1ccc2c(c1)c(CCN(C)C)cn2S(=O)(=O)c1ccccc1,Potency,[1],inactive
same,Potency,[3],inactive
same,Potency,[4],inactive
same,Potency,[5],inactive
same,outcome,[6],inactive
same,Potency,[7],inactive
same,max response,[8],1.29%
same,outcome,[9],inactive
same,Potency,[10],inactive
same,Potency,[11],inactive
same,Potency,[12],inactive
same,Potency,[13],inactive
same,Potency,[14],inactive
same,Potency,[15],inactive
same,Potency,[16],inactive
same,Potency,[17],inactive
same,Potency,[18],inactive
same,Potency,[19],inactive
same,Potency,[20],inactive
C[C@]12CC[C@H](O)C[C@@]1(O)CC[C@@H]1[C@@H]2CC[C@]2(C)[C@@H](c3ccc(=O)oc3)CC[C@]12O,Potency,[1],18.4 nM (active)
same,Potency,[2],inactive
same,Potency,[7],inactive
same,Potency,[8],5.2 nM (active)
same,max response,[9],-7.45%
same,Potency,[10],inactive
same,Potency,[11],inactive
same,Potency,[12],inactive
same,Potency,[13],inactive
same,Potency,[14],inactive
same,Potency,[15],inactive
same,Potency,[16],inactive
same,Potency,[17],inactive
same,Potency,[18],inactive
same,Potency,[19],inactive
same,Potency,[20],inactive
COc1cc(C(=O)N2CC[C@@H](O)[C@@H](N)C2)cc2nc(-c3cc4ccccc4n3CC3CC3)n(C)c12,Potency,[4],inactive
same,Potency,[5],inactive
same,Potency,[8],20900 nM (active)
Cc1ccc2c(c1)[C@H]1CN(C)CC[C@H]1N2C(=O)CSc1nnnn1-c1ccc(Cl)cc1,Potency,[1],inactive
same,Potency,[3],inactive
same,Potency,[4],inactive
same,Potency,[5],inactive
same,outcome,[6],inactive
same,Potency,[7],inactive
same,max response,[8],0.988%
same,outcome,[9],inactive
same,Potency,[10],inactive
same,Potency,[11],inactive
same,Potency,[12],inactive
same,Potency,[13],inactive
same,Potency,[14],inactive
same,Potency,[15],inactive
same,Potency,[16],inactive
same,Potency,[17],inactive
same,Potency,[18],inactive
same,Potency,[19],inactive
same,Potency,[20],inactive
CC(=O)O[C@H]1C[C@]2(O)[C@@H]3CC[C@@H]4C[C@@H](O)CC[C@]4(C)[C@H]3CC[C@]2(C)[C@H]1c1ccc(=O)oc1,Potency,[1],51.7 nM (active)
same,Potency,[2],inactive
same,Potency,[3],inactive
same,Potency,[4],inactive
same,Potency,[5],inactive
same,outcome,[6],inactive
same,Potency,[7],inactive
same,Potency,[8],51.7 nM (active)
same,max response,[9],-9.3%
same,Potency,[10],28.2 nM (active)
same,Potency,[11],158 nM (active)
same,Potency,[12],398 nM (active)
same,Potency,[13],100 nM (active)
same,Potency,[14],316 nM (active)
same,Potency,[15],89.1 nM (active)
same,Potency,[16],316 nM (active)
same,Potency,[18],100 nM (active)
same,Potency,[19],89.1 nM (active)
O=C(N1CCCCC1Cc1ccccc1)n1cc(-c2ccc(-c3ccccc3)cc2)nn1 (configuration not stated),Potency,[2],inactive
same,Potency,[3],inactive
same,Potency,[4],inactive
same,Potency,[5],inactive
same,outcome,[6],inactive
same,Potency,[7],inactive
same,max response,[8],2.49%
same,outcome,[9],inactive
same,Potency,[10],inactive
same,Potency,[11],inactive
same,Potency,[12],inactive
same,Potency,[13],inactive
same,Potency,[15],inactive
same,Potency,[16],inactive
same,Potency,[17],inactive
same,Potency,[18],inactive
same,Potency,[19],inactive
same,Potency,[20],inactive
CN1CCC2=C(C1)c1ccccc1Cc1ccccc12,Potency,[1],inactive
same,Potency,[2],inactive
same,Potency,[3],inactive
same,Potency,[4],inactive
same,Potency,[5],inactive
same,outcome,[6],inactive
same,Potency,[7],inactive
same,outcome,[8],inactive
same,max response,[9],0.135%
same,Potency,[10],inactive
same,Potency,[11],inactive
same,Potency,[12],inactive
same,Potency,[13],inactive
same,Potency,[14],inactive
same,Potency,[15],inactive
same,Potency,[16],inactive
same,Potency,[17],inactive
same,Potency,[18],inactive
same,Potency,[19],inactive
same,Potency,[20],inactive
CC(C)[C@H](NC(=O)c1nn(Cc2ccc(F)cc2)c2ccccc12)C(N)=O,Potency,[1],inactive
same,Potency,[2],inactive
same,Potency,[3],inactive
same,Potency,[4],inactive
same,Potency,[5],inactive
same,outcome,[6],inactive
same,Potency,[7],inactive
same,max response,[8],-7.52%
same,max response,[9],-27.5%
same,Potency,[10],inactive
same,Potency,[11],inactive
same,Potency,[12],inactive
same,Potency,[13],inactive
same,Potency,[14],inactive
same,Potency,[15],inactive
same,Potency,[16],inactive
same,Potency,[17],inactive
same,Potency,[18],inactive
same,Potency,[19],inactive
same,Potency,[20],inactive
COC1CC(O[C@H]2CC[C@@]3(C)C(CCC4C3CC[C@]3(C)C(C5=CC(=O)OC5)CCC43O)C2)OC(C)C1OC1OC(COC2OC(CO)C(O)C(O)C2O)C(O)C(O)C1O (some centres not stated),Potency,[1],1740 nM (active)
same,Potency,[2],inactive
same,Potency,[3],inactive
same,Potency,[4],inactive
same,Potency,[5],inactive
same,"activity change, negative = inhibition",[6],-3.95% [at 11.6 µM]
same,"activity, negative = inhibition",[7],0.592% [at 11.6 µM]
same,Potency,[8],693 nM (active)
same,max response,[9],2.72%
same,Potency,[10],2240 nM (active)
same,Potency,[13],3160 nM (active)
same,Potency,[14],2820 nM (active)
same,Potency,[15],3550 nM (active)
same,Potency,[18],2240 nM (active)
same,Potency,[19],2240 nM (active)
same,Potency,[20],794 nM (active)
